Measured values reported in PubChem BioAssay AID1159580 (chemical genetic matrix, 2015).
Hit rate of the full screen: of about 5,500 compounds, about 2,000 (36%) were called active. Roughly 18% stayed inconclusive and do not appear here. Rule as the data show it: active = normalized growth mostly below about 0.91 (no sharp cut-off); inconclusive = no clear call, values can overlap the other calls; inactive = mostly above about 0.92. The list shows a part of the results.

Assay: chemical genetic growth profiling, strain panel (AID 1159580);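 also: tested at 20 µM; growth read once vehicle control cultures reached saturation at 30 °C; 1 = growth at the plate median or of vehicle wells; lower values mean less growth of the strain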
Details: S. cerevisiae deletion strains, growth OD
[1] = locus YDL101C, strain DUN1, active compounds read low
[2] = locus YHR030C, strain SLT2, active compounds read low

Measured: normalized growth

COC(=O)c1sccc1NS(=O)(=O)c1cc(Cl)cc(Cl)c1
inactive: locus YAR019C, strain CDC15, active compounds read low 0.955 | locus YBL105C, strain PKC1, active compounds read low 0.946 | locus YBR135W, strain CKS1, active compounds read low 0.958 | locus YBR136W, strain MEC1, active compounds read low 0.951 | locus YBR160W, strain CDC28, active compounds read low 0.947 | locus YDL017W, strain CDC7, active compounds read low 0.954 | locus YDL028C, strain MPS1, active compounds read low 0.958 | [1] 0.949 | locus YDL108W, strain KIN28, active compounds read low 0.961 | locus YDL132W, strain cdc53, active compounds read low 0.958 | locus YDL214C, strain PRR2, active compounds read low 0.975 | locus YDR052C, strain DBF4, active compounds read low 0.957 | locus YDR054C, strain cdc34, active compounds read low 0.944 | locus YDR226W, strain ADK1, active compounds read low 0.954 | locus YDR477W, strain SNF1, active compounds read low 0.977 | locus YER123W, strain YCK3, active compounds read low 0.994 | locus YER133W, strain GLC7, active compounds read low 0.987 | locus YFL009W, strain cdc4, active compounds read low 0.954 | locus YFL029C, strain CAK1, active compounds read low 0.951 | locus YFR003C, strain YPI1, active compounds read low 0.957 | locus YFR019W, strain FAB1, active compounds read low 0.967 | locus YFR028C, strain CDC14, active compounds read low 0.958 | locus YGR040W, strain KSS1, active compounds read low 0.981 | locus YGR052W, strain FMP48, active compounds read low 1.05 | locus YGR092W, strain DBF2, active compounds read low 0.948 | [2] 1.04 | locus YHR079C, strain IRE1, active compounds read low 1.01 | locus YHR082C, strain KSP1, active compounds read low 1.06 | locus YHR205W, strain SCH9, active compounds read low 0.992 | locus YIL147C, strain SLN1, active compounds read low 0.955 | locus YJL095W, strain BCK1, active compounds read low 1.07 | locus YJL128C, strain PBS2, active compounds read low 0.925 | locus YJL157C, strain FAR1, active compounds read low 0.976 | locus YJR016C, strain ILV3, active compounds read low 0.959 | locus YJR066W, strain TOR1 (second series), active compounds read low 1.01 | locus YJR066W, strain TOR1, active compounds read low 1.06 | locus YKL048C, strain ELM1, active compounds read low 0.939 | locus YKL067W, strain YNK1, active compounds read low 0.973 | locus YKL101W, strain HSL1, active compounds read low 0.959 | locus YKL193C, strain SDS22, active compounds read low 0.958 | locus YKL203C, strain TOR2, active compounds read low 1.05 | locus YLR113W, strain HOG1, active compounds read low 0.92 | locus YLR133W, strain CKI1, active compounds read low 0.962 | locus YLR403W, strain SFP1, active compounds read low 0.996 | locus YML070W, strain DAK1, active compounds read low 0.991 | locus YMR001C, strain CDC5, active compounds read low 0.949 | locus YMR205C, strain PFK2 (second series), active compounds read low 0.978 | locus YMR277W, strain FCP1, active compounds read low 0.96 | locus YNL006W, strain LST8, active compounds read low 0.96 | locus YNL020C, strain ARK1, active compounds read low 0.964 | locus YNL161W, strain CBK1, active compounds read low 0.954 | locus YNL183C, strain NPR1, active compounds read low 1.02 | locus YNL207W, strain RIO2, active compounds read low 0.955 | locus YNL222W, strain SSU72, active compounds read low 0.953 | locus YNL307C, strain MCK1 (second series), active compounds read low 0.956 | locus YOL078W, strain AVO1, active compounds read low 0.963 | locus YOL136C, strain PFK27, active compounds read low 0.996 | locus YOR061W, strain CKA2, active compounds read low 0.979 | locus YOR119C, strain RIO1, active compounds read low 1.03 | locus YOR231W, strain MKK1, active compounds read low 0.986 | locus YOR329C, strain SCD5, active compounds read low 0.961 | locus YPL031C, strain PHO85, active compounds read low 0.987 | locus YPL153C, strain RAD53, active compounds read low 1.01 | locus YPL204W, strain HRR25, active compounds read low 0.975 | locus YPL209C, strain IPL1, active compounds read low 0.947 | locus YPL256C, strain CLN2, active compounds read low 0.963 | locus YPR025C, strain CCL1, active compounds read low 0.957 | locus YPR106W, strain ISR1, active compounds read low 0.945 | locus YPR111W, strain DBF20, active compounds read low 0.935 | strain NNK1, active compounds read low 0.948 | strain TSCII, active compounds read low 0.952

COCc1cc(=O)n2[nH]c(C(C)(C)C)cc2n1
inactive: locus YAL013W, strain DEP1, active compounds read low 1.01 | locus YBR229C, strain ROT2, active compounds read low 0.986 | [1] 0.996 | locus YDR150W, strain NUM1, active compounds read low 1.04 | locus YEL061C, strain CIN8, active compounds read low 0.939 | locus YGR078C, strain PAC10, active compounds read low 1.01 | [2] 1.07 | locus YHR087W, strain rtc3, active compounds read low 1.01 | locus YJR043C, strain POL32, active compounds read low 1.04 | locus YJR075W, strain HOC1, active compounds read low 1.01 | locus YLR039C, strain RIC1, active compounds read low 1.02 | locus YLR058C, strain SHM2 (second series), active compounds read low 0.988 | locus YLR085C, strain ARP6, active compounds read low 0.959 | locus YLR262C, strain YPT6, active compounds read low 1.03 | locus YML094W, strain GIM5, active compounds read low 0.986 | locus YMR219W, strain ESC1, active compounds read low 0.996 | locus YMR263W, strain SAP30, active compounds read low 1.04 | locus YNL153C, strain GIM3, active compounds read low 1.02 | locus YNL298W, strain CLA4 (second series), active compounds read low 0.965 | locus YNL322C, strain KRE1, active compounds read low 0.999 | locus YNR030W, strain Alg12, active compounds read low 1.01 | locus YPL055C, strain LGE1, active compounds read low 1.08 | locus YPL241C, strain CIN2, active compounds read low 0.977 | locus YPR135W, strain CTF4, active compounds read low 1.14
active: locus YJL187C, strain SWE1, active compounds read low 0.162
